# Results published in PubChem BioAssay (NCATS).
# Results filed as inconclusive are left out. Entries that show only a call come without a potency. Some structures have more than one record in an assay (separate samples or runs), and their calls can disagree. Calls of active or inactive are those of the source. Unless noted, calls come from the whole dose curve; as a rule, active = well fitted curve in the direction sought with a large enough effect; inconclusive = small, poorly fitted or top-dose-only effect, or another doubt; inactive = no such curve, though single readings can be large; an effect the other way counts as inactive or inconclusive.
# Legend:
# [1] = Primary qHTS for small molecule stabilizers of the endoplasmic reticulum resident proteome: Secreted ER Calcium Modulated Protein (SERCaMP) assay (AID 1508630); note: potency is the fitted concentration of half-maximal effect
# In short: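 The SH-SY5Y reporter protocol was run at 3 concentrations up to 38.3 uM (primary) or 11 concentrations (follow-up): 16 h compound, 100 nM thapsigargin for 4 h, then extracellular luciferase luminescence.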
# [2] = Counterscreen qHTS for small molecule stabilizers of the endoplasmic reticulum resident proteome: GLuc-NoTag assay (AID 1508627); note: potency is the fitted concentration of half-maximal effect
# In short: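 Counterscreen line: SH-SY5Y-GLuc-NoTag. Seed, 5 h; compound, 19 h; thapsigargin 100 nM, 4 h; 37C/5% CO2. Readout: secreted GLuc luminescence, coelenterazine 0.07x final, no lysis.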
# Papain (Carica papaya) = Papain (Carica papaya) (UniProt P00784); test: Primary qHTS assay for inhibitors of the protease papain (AID 1645873);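 note: papain turnover of Z-FR-AMC read as the AMC fluorescence gain over 10 min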; note: potency is the fitted concentration of half-maximal effect
# [3] = Cell Viability qHTS for small molecule stabilizers of the endoplasmic reticulum resident proteome (AID 1508629); details: cell viability counter-screen, 100 nM thapsigargin for final 4 h;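 note: human SH-SY5Y neuroblastoma cells carrying the GLuc-SERCaMP reporter; compound exposure about 46 h in total before the viability read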
# [4] = Confirmatory qHTS for small molecule stabilizers of the endoplasmic reticulum resident proteome: Secreted ER Calcium Modulated Protein (SERCaMP) assay (AID 1508628); note: nearly all actives have a fitted effect of over 40% in size; note: potency is the fitted concentration of half-maximal effect
# In short: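 Reporter secretion upon ER calcium depletion (100 nM thapsigargin, 4 h, 37C) is measured as medium luminescence with coelenterazine, after 16 h compound pretreatment of SH-SY5Y-GLuc-SERCaMP cells; primary at three concentrations up to 38.3 uM, follow-up at 11 (up to 76.6 uM).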
# [5] = biological target: N-terminal Xaa-Pro-Lys N-methyltransferase 1 (Homo sapiens) (UniProt Q9BV86); test: Confirmatory qHTS for Inhibitors of N-terminal methyltransferase 1 (NTMT1): MTaseGlo Assay (AID 1645874); details: NTMT1 enzyme, MTase-Glo SAH luminescence; note: potency is the fitted concentration of half-maximal effect; nearly all actives have a fitted effect of over 65% in size
# In short: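 Enzyme mix (125 nM NTMT1, 100 uM SAM) + compound, 15 min RT; + 1 uM SPKRIA, 30 min RT, dark; MTase-Glo reagent 30 min, detection solution 30 min; luminescence. % inhibition vs no-enzyme/DMSO controls, 4-parameter Hill fit.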
# [6] = biological target: Cytochrome P450 2D6 (Homo sapiens) (UniProt P10635); test: Cytochrome P450 family 2 subfamily D member 6 (CYP2D6) small molecule antagonists: luciferase biochemical (cell-free) qHTS assay (AID 1645840; active = well fitted curve in the direction sought with a large enough effect in the repeat runs; an effect the other way counts as inactive or inconclusive; note: nearly all actives have a fitted effect of over 55% in size; note: potency is the fitted concentration of half-maximal effect)
# In short: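 P450-Glo CYP2D6 system: proluciferin substrate converted by enzyme to luciferin, read by luminescence proportional to activity. Enzyme-substrate mix with compound 10 min at room temperature, then NADPH regeneration 1 h before detection reagent.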
# [7] = biological target: Cytochrome P450 2C9 (Homo sapiens) (UniProt P11712); test: Cytochrome P450 family 2 subfamily C member 9 (CYP2C9) small molecule antagonists: luciferase biochemical (cell-free) qHTS assay (AID 1645842; active = well fitted curve in the direction sought with a large enough effect in the repeat runs; an effect the other way counts as inactive or inconclusive; note: nearly all actives have a fitted effect of over 55% in size; note: potency is the fitted concentration of half-maximal effect)
# In short: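 P450-Glo CYP2C9 system: proluciferin substrate with enzyme in mix containing 0.4% BSA, 10 min at room temperature, then NADPH regeneration solution added and incubated 1 h at 37C. Detection reagent stopped reaction; luminescence read after 20 min as RLU.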
# [8] = A High-Content qHTS Against Drug Library for the Identification of Small Molecules that Inhibit DYT1 Early Onset Primary Dystonia-Associated Cell Pathology (AID 1645839; calls by dose curve; note: potency is the fitted concentration of half-maximal effect)
# In short: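 Cells were seeded and left for 24 h, then dosed with compound alongside tetracycline induction of mutant EGFP-TorsinA. They were incubated for 48 h, fixed in 4% paraformaldehyde, permeabilized and imaged for mislocalization (%pathology) and cell count.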
# [9] = biological target: Cytochrome P450 3A4 (Homo sapiens) (UniProt P08684); test: Cytochrome P450 family 3 subfamily A member 4 (CYP3A4) small molecule antagonists: luciferase qHTS assay (AID 1645841; active = well fitted curve in the direction sought with a large enough effect in the repeat runs; an effect the other way counts as inactive or inconclusive; note: nearly all actives have a fitted effect of over 45% in size)
# In short: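 P450-Glo CYP3A4 enzyme with proluciferin substrate preincubated 10 min with compound at room temperature, then NADPH regeneration 1 h. Luciferin detection reagent added for 20 min; luminescence recorded. Ketoconazole positive control.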
# Cytochrome P450 2D6 (Homo sapiens), sequence (P10635 whole entry, looked up): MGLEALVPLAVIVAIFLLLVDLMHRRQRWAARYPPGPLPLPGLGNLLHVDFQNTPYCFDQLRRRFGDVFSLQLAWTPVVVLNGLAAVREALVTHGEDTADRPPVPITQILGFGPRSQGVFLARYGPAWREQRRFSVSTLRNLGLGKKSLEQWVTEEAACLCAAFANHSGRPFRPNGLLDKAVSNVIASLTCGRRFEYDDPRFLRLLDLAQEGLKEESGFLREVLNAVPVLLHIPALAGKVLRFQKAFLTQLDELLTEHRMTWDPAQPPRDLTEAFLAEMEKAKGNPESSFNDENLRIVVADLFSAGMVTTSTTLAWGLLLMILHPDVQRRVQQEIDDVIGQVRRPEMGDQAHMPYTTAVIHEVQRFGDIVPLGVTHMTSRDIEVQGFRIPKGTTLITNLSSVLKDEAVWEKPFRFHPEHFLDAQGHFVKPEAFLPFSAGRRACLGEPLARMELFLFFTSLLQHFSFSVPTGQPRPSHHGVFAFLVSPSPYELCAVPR
# Papain (Carica papaya), sequence (P00784 whole entry, looked up): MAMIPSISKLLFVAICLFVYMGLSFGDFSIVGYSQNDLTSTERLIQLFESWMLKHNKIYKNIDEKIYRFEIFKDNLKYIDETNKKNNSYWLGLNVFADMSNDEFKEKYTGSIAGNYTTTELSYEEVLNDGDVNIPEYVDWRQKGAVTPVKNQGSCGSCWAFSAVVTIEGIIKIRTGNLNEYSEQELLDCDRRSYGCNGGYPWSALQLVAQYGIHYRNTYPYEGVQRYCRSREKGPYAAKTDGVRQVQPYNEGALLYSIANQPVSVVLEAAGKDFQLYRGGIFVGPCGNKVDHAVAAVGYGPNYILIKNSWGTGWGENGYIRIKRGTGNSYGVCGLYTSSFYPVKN
# Cytochrome P450 2C9 (Homo sapiens), sequence (P11712 whole entry, looked up): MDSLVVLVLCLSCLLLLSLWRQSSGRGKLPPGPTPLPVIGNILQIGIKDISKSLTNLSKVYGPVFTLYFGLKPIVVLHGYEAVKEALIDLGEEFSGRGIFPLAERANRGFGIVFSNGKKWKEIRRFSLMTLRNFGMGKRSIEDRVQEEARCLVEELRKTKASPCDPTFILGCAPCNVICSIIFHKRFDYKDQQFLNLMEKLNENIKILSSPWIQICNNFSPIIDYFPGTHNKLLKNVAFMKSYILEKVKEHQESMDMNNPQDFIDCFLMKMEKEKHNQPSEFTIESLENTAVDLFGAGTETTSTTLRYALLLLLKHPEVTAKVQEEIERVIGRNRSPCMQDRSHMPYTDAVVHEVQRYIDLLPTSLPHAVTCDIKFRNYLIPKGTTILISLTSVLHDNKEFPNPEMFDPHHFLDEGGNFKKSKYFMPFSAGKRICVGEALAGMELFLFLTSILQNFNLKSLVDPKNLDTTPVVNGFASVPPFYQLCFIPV
# N-terminal Xaa-Pro-Lys N-methyltransferase 1 (Homo sapiens), sequence (Q9BV86 whole entry, looked up): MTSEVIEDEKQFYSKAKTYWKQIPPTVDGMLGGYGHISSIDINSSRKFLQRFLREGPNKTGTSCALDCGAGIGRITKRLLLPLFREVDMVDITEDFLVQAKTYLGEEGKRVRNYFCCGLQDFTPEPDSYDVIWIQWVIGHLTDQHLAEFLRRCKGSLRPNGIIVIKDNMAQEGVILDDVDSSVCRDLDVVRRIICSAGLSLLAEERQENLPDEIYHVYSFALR
# Cytochrome P450 3A4 (Homo sapiens), sequence (P08684 whole entry, looked up): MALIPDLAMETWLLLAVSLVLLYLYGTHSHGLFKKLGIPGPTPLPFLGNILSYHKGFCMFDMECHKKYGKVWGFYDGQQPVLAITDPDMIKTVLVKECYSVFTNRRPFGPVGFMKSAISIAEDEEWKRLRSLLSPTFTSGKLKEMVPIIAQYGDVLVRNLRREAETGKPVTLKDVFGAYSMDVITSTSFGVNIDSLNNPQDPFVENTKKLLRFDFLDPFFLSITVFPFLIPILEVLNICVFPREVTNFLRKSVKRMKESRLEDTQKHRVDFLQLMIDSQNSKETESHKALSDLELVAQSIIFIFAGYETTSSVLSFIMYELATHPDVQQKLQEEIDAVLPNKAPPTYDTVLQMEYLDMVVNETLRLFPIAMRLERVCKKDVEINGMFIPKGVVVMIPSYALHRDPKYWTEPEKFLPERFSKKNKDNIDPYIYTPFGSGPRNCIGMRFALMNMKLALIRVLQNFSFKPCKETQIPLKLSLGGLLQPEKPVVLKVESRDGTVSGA
compound,measurement,setting,value
O=C(O)[C@@H]1C[C@@H](C(=O)O)N1,Potency,[1],inactive
Cc1ccc(O)c(N=Nc2ccccc2)n1,Potency,[2],inactive
same,Potency,[1],inactive
same,Potency,Papain (Carica papaya),inactive
O=C(c1ccc(Cl)cc1)N1CCN(c2ccc([N+](=O)[O-])c3ncccc23)CC1,max response,[3],3.83% (inactive)
same,Potency,Papain (Carica papaya),inactive
N#C/C(=C\c1c[nH]c2ccccc12)C(=O)c1ccc(O)c(O)c1,Potency,[2],inactive
same,Potency,[4],12.6 µM (active)
Oc1ccccc1O,Potency,[4],7.08 µM (active)
same,max response,[3],-15.9% (inactive)
same,Potency,[1],25.1 µM (active)
same,Potency,Papain (Carica papaya),inactive
COc1cc(NC(C)CCCN)c2ncccc2c1 (configuration not stated),Potency,[2],44.7 µM (active)
same,Potency,[4],inactive
Cc1ccc(C(=O)O[C@H](C(=O)O)[C@@H](OC(=O)c2ccc(C)cc2)C(=O)O)cc1 (tested in a mixture with another compound),Potency,[4],inactive
CNCC[C@H](Oc1ccc(C(F)(F)F)cc1)c1ccccc1,Potency,[4],inactive
same,Potency,[1],inactive
same,Potency,Papain (Carica papaya),inactive
CCCCCCCC/C=C\CCCCCCCC(=O)NCCO,Potency,[2],inactive
same,Potency,[4],inactive
same,max response,[3],21.6% (inactive)
same,Potency,[1],12.6 µM (active)
same,Potency,Papain (Carica papaya),inactive
COc1ccc(/C=C/C(=O)Nc2ccccc2C(=O)O)cc1OC,Potency,[4],39.8 µM (active)
CO/S(=N\S(=O)(=O)c1ccc(Cl)cc1)c1ccc([N+](=O)[O-])cc1 (configuration not stated),Potency,[1],inactive
N#C/C(=C\c1ccc(O)c(O)c1)C(=O)c1ccc(O)c(O)c1,Potency,[2],inactive
CN1[C@@H](CC(=O)c2ccccc2)CCC[C@H]1C[C@H](O)c1ccccc1,Potency,[2],inactive
same,Potency,Papain (Carica papaya),inactive
C=C[C@H]1CN2CC[C@@H]1C[C@@H]2[C@@H](O)c1ccnc2ccc(OC)cc12,Potency,[2],3.98 µM (active)
same,Potency,[4],31.6 µM (active)
N.N.N.N.N.N.N.N.N.N.N.N.N.N.O.O.[Ru+4].[Ru+5].[Ru+5],Potency,[2],7.08 µM (active)
same,Potency,[4],7.08 µM (active)
same,Potency,Papain (Carica papaya),inactive
same,Potency,[5],27.4 µM (active)
CN(C)c1ccc(N=NS(=O)(=O)O)cc1,Potency,[4],inactive
same,max response,[3],4.58% (inactive)
same,Potency,[6],2.37 µM (active)
same,Potency,[7],0.728 µM (active)
Oc1cc(O)cc(/C=C/c2ccc(O)c(O)c2)c1,Potency,[4],inactive
same,Potency,Papain (Carica papaya),22.4 µM (active)
Fc1ccc(C(OCCCc2cnc[nH]2)c2ccc(F)cc2)cc1,Potency,[2],inactive
same,max response,[3],-7.37% (inactive)
same,Potency,[1],inactive
CC1(C)C[C@@H]1C(=O)N/C(=C\CCCCSC[C@H](N)C(=O)O)C(=O)O,Potency,[1],inactive
CC1CN(S(=O)(=O)c2cccc3cnccc23)CCN1 (configuration not stated),Potency,[2],inactive
same,max response,[3],32.3% (inactive)
same,Potency,Papain (Carica papaya),inactive
C[N+]1(C)C2CC(OC(=O)[C@H](CO)c3ccccc3)CC1C1OC12 (some centres not stated),Potency,[2],inactive
same,Potency,[4],inactive
same,max response,[3],12% (inactive)
same,Potency,Papain (Carica papaya),1.12 µM (active) and inactive
O=C(Nc1ccccc1)c1cc([N+](=O)[O-])ccc1Cl,Potency,[2],inactive
same,Potency,[4],inactive
same,max response,[3],-26.2% (inactive)
same,Potency,[1],inactive
same,Potency,Papain (Carica papaya),inactive
COc1cc(/C=C/C(=O)CC(=O)/C=C/c2ccc(O)c(OC)c2)ccc1O,Potency,[4],inactive
CCNC(=O)[C@H]1O[C@@H](n2cnc3c(N)nc(NCCc4ccc(CCC(=O)O)cc4)nc32)[C@H](O)[C@@H]1O,Potency,[1],inactive
NC(=S)c1ccc[n+]([C@@H]2O[C@@H](COP(=O)([O-])OP(=O)(O)OC[C@H]3O[C@@H](n4cnc5c(N)ncnc54)[C@H](OP(=O)(O)O)[C@@H]3O)C(O)C2O)c1 (some centres not stated),Potency,[2],inactive
same,Potency,[4],inactive
same,Potency,Papain (Carica papaya),inactive
O=C(/C=C/c1ccc(O)cc1)c1ccc(O)cc1O,Potency,[2],inactive
same,Potency,[1],inactive
same,Potency,Papain (Carica papaya),inactive
C#CCN1C(C)=C(C(=O)OC)C(c2cccc([N+](=O)[O-])c2)C(C(=O)OCC)=C1C (configuration not stated),Potency,[1],inactive
Cc1ccc2c(n1)Oc1ccc(C(C)C(=O)OCC(=O)N(C)C)cc1C2 (configuration not stated),Potency,[8],inactive
CCOc1ccc2nc(S(N)(=O)=O)sc2c1,Potency,[8],inactive
same,Potency,[6],inactive
COc1cccc2c1C(=O)c1c(O)c3c(c(O)c1C2=O)C[C@@](O)(C(=O)CO)C[C@@H]3O[C@H]1C[C@H](N)[C@H](O[C@@H]2CCCCO2)[C@H](C)O1,Potency,[1],inactive
same,Potency,[8],10 µM (active)
same,Potency,[6],inactive
same,Potency,[7],12.3 µM (active)
COc1ccc(-c2cc(=S)ss2)cc1,Potency,[1],inactive
same,Potency,[8],inactive
same,Potency,[7],11 µM (active)
Oc1c(Br)cc(Br)c2cccnc12,Potency,[1],inactive
same,Potency,[8],5.62 µM (active)
same,Potency,[6],inactive
same,outcome,[9],inactive
same,Potency,[7],inactive
Nc1ccc(O)c(C(=O)O)c1,Potency,[1],inactive
same,Potency,[8],inactive
same,Potency,[6],inactive
same,Potency,[7],inactive
C/C(=N\O)c1ccc(OCC(=O)N2CCCCC2)cc1,Potency,[1],inactive
same,Potency,[8],inactive
same,Potency,[6],inactive
same,Potency,[7],inactive
Nc1cc(-c2ccncc2)c[nH]c1=O,Potency,[1],inactive
same,Potency,[8],inactive
same,Potency,[6],12.3 µM (active)
same,Potency,[7],11 µM (active)
